PubChem BioAssay (NCI)
Where “and” joins values, the source holds several entries; their conditions need not be identical. Equal entries are not always repeated. This is part of a sample that, as a whole, favours compounds with a hit. Of some 79,000 tested, about 15% had one in any assay. A number with no mark means an inactive call. Calls of active or inactive are those of the source. Cut-off read from the data, not from the text of the source: active = growth inhibition above about 70%; inactive = the rest. Where a SMILES comes first, the peptide text is derived from it. [ ]: non-standard residue; d: D form. The star is where a group is joined. ξ: configuration not given here. ξF = NC(Cc1ccccc1)C(=O)O; Cbz = O=C(OCc1ccccc1)*; Aib = CC(C)(N)C(=O)O

Tests used:
[1] = NCI Yeast Anticancer Drug Screen. Data for the rad50 strain (AID 155);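 note: 0% = growth of vehicle-only cultures of the same strain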; conditions: S. cerevisiae rad50 strain growth inhibition, hits give high values; at 50.0 µM unless noted
Procedure, shortened: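 Genetically altered yeast (DNA repair pathway); compound treatment; growth inhibition vs vehicle ctrl.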

[2] = NCI Yeast Anticancer Drug Screen. Data for the mec2-1 strain (AID 157); conditions: S. cerevisiae mec2-1 strain, hits give high values; at 50.0 µM unless noted
Procedure, shortened: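 mec2-1 yeast strain, carrying an alteration in DNA damage repair or cell cycle control, was exposed to compounds; growth inhibition was measured relative to vehicle-treated controls.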

[3] = NCI Yeast Anticancer Drug Screen. Data for the sgs1 mgt1 strain (AID 161);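 note: 0% = growth of cultures given vehicle only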; conditions: S. cerevisiae sgs1 mgt1 strain, hits give high values; at 50.0 µM unless noted
Procedure, shortened: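 This yeast growth screen uses a strain with defined DNA-repair lesions; compound-treated growth is compared with vehicle-treated growth.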

[4] = NCI Yeast Anticancer Drug Screen. Data for the cln2 rad14 strain (AID 165);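 note: 0% = growth equal to vehicle treated cultures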; conditions: S. cerevisiae cln2 rad14 strain, hits give high values; at 50.0 µM unless noted
Procedure, shortened: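 Yeast carrying cln2 and rad14 alterations (cell cycle control and DNA damage repair) were exposed to compounds. Growth inhibition was measured against vehicle-treated controls.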

[5] = NCI Yeast Anticancer Drug Screen. Data for the bub3 strain (AID 167); conditions: S. cerevisiae bub3 mutant strain, hits give high values; at 50.0 µM unless noted
Procedure, shortened: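 Yeast carrying a defined mutation is treated with each compound, and growth is compared with that of vehicle-exposed cells to give inhibition.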

[6] = NCI Yeast Anticancer Drug Screen. Data for the mlh1 rad18 strain (AID 175); conditions: S. cerevisiae mlh1 rad18 strain growth inhibition, hits give high values; at 50.0 µM unless noted
Procedure, shortened: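 Growth inhibition of the yeast strain was measured after compound exposure and expressed relative to vehicle-treated controls. The strain carries defined defects in DNA damage repair.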

| SMILES | growth inhibition [1] | growth inhibition [2] | growth inhibition [3] | growth inhibition [4] | growth inhibition [5] | growth inhibition [6] |
| --- | --- | --- | --- | --- | --- | --- |
| CN(Cc1ccc(Cl)cc1)N=Nc1ccc(C(=O)O)cc1 | -5.5% | 4.4% | 24.7% | 25.8% | 16.6% | 24.6% |
| COc1cc(/C=N/NC(=O)c2ccccc2NC(=O)c2ccccc2)ccc1O | 2.05% | -13% | 20.1% | -32.5% | 37.7% | 30.9% |
| CCCCC(CCCC)C(=O)O | -22.3% | -9.65% | -9.85% | 50% | 10.9% | -9.3% |
| Nc1nc(Cl)cc(NCCO)n1 | -1.15% and -5.05% | -36.6% and 7% | -39.5% and 20.7% | -7.85% and -0.25% | -21.1% and 4.8% | 1.8% and 43.4% |
| NS(=O)(=O)c1ccc(N=Nc2ncccc2O)cc1 | 19.4% | 3.4% | -12.3% | -30.6% | -44% | 20.6% |
| COC(=O)C(C)(C)NC(=O)C(Cc1ccccc1)NC(=O)C(C)(C)NC(=O)OCc1ccccc1 (stereo not given) (Cbz-[Aib]-[ξF]-[Aib]-OMe) | 18.9% | 4.8% | -6.2% | 23.1% | 12.4% | -1.2% |
| CCN(CC)CCNc1ccc(COC(=O)NC)c2sc3ccccc3c(=O)c12 | 3.9% | -2.4% | -8.3% | -12.2% | -17.4% | -58.9% |
| NCCCC(=S)S | -4.35% | 12.6% | -0.75% | 12.8% | 13.8% | 13.4% |
| CC(C)OC(=O)CC1NS(=O)(=O)c2ccccc21 (stereo not given) | 3.9% | 1% | -9.7% | 24.6% | -16.6% | 20.6% |
| Cc1c(Cl)cc(Cl)c2c1C(=O)CC(C)O2 (stereo not given) | 20.4% | 7.4% | -0.4% | -17.2% | -14.5% | 18.8% |
| CC(C)COC(c1ccccc1)c1ccccc1 | -9.5% | -9.75% | 5.15% | 18.8% | -12.8% | -4.75% |
| COc1ccc(N/C=C/C2=[N+](C)c3ccccc3C2(C)C)c(OC)c1 | 1.85% and -24.3% | -17.2% and -19.6% | -8.5% and -20.9% | 0.45% and -58.4% | -5.55% and -2.4% | 5.5% and -7.05% |
| CCOC(=O)Cn1c(=O)[nH]c(=O)c2c1ncn2Cc1ccccc1 | 32.9% | -2.35% | -3.1% | 13.2% | 30.2% | 25.7% |
| Cc1cc(C)c(S)c(C)c1.[Cu+2] | -29.1% | -10.3% | -5.85% | -53.2% | -28.9% | -2.55% |
| O=C(C/C(CCC(=O)N(Cc1ccccc1)Cc1ccccc1)=N/Nc1ccc([N+](=O)[O-])cc1[N+](=O)[O-])c1ccccc1 | 42.9% | 29.9% | 60% | 41.6% | 1.05% | 61.8% |
| CC(C)CCn1c(=O)c2c(ncn2C)n(C)c1=O | 21.9% | 20.3% | 22.9% | 10.2% | -0.5% | 13.2% |
| Nc1ccc2c(C(F)(F)F)cc(=O)oc2c1 | 14.2% | -2.2% | 8.2% | -29.6% | 8.55% | 8.8% |
| O=C1OC(OC2CCCCC2)(c2ccccc2)c2ccccc21 (stereo not given) | -25.1% | -7.75% | -0.15% | -23.5% | -1.65% | -5.55% |

| SMILES | growth inhibition [1] | growth inhibition [2] | growth inhibition [3] | growth inhibition [4] | growth inhibition [5] | growth inhibition [6] |
| --- | --- | --- | --- | --- | --- | --- |
| COc1ccc(C2Oc3cc(OC)c(O)cc3[C@@H]2C)cc1 (stereo not given in full) | -7.35% | 28.6% | 2.55% | 15.6% | 54.8% | 31% |
| CC(C)(C)OC(=O)NNS(=O)(=O)CCC(NC(=O)OCc1ccccc1)C(=O)OCc1ccccc1 (stereo not given) | 46.7% | 93.2% (active) | 51.1% | 86.5% (active) | 94.5% (active) | 95.6% (active) |
| O=S(=O)(O)CCCOC1COc2ccccc2OCCOCCOc2ccccc2OC1 | -0.65% | 1.65% | -15.5% | -6.45% | -4.1% | -7.55% |
| COc1ccc(C(C)c2cc(N=NC(N)=O)c(OC)cc2O)cc1 (stereo not given) | -2.7% | -3.6% | -4.1% | -4.25% | 16.9% | 12.7% |
| CC(C)(O)C#CC(C)(C)O | 1.1% | -7.7% | -10.7% | 0.25% | 5.65% | -11.7% |
| CCOC(=O)c1nnsc1N/N=C\c1ccc([N+](=O)[O-])cc1 | -5.05% | -15% | -25.7% | 12.3% | -19.5% | 14.3% |
| CC1(C)CC(=O)C=C(NCc2ccccc2)C1 | -0.95% | -2.6% | -8.35% | -24.9% | -19.1% | 11.2% |
| COc1cc(C(=O)N(C)C)cc(OC)c1OC | -1.25% | 2.65% | -6.6% | 2.25% | -4% | 5.5% |
| O=C1C=C(Nc2ccccc2)c2ccccc2C1=O | -1.15% and 24.4% | 16.4% and -8.6% | 11.4% and 25.4% | -14.5% and 19.9% | 33.9% and 14.1% | 15.2% and 12.2% |
| Nc1nc(N)c(N=O)c(Nc2ccccc2)n1 | 7.75% | 6.9% | -8.35% | 0.45% | 41.6% | 43.4% |
| CC1=NN(C(=O)Nc2ccc(Cl)cc2)C(=O)C2CCC(=O)N12 (stereo not given) | 2.6% | 0.6% | 1.1% | 2.7% | -0.45% | 27% |
| C[N+](C)(C)CC(O)C[N+](C)(C)C | 12.1% | 6.15% | 3.6% | -42.1% | -3.5% | 22.7% |
| CN(C)C(=O)Sc1ccc(C(C)(C)C)cc1 | 8.3% | -8.1% | -15.7% | -41.5% | -1.65% | -28.2% |
| O=C(Nc1ccc2c(c1)Cc1ccccc1-2)c1cccc2ccccc12 | -4.05% | -20.8% | 0.4% | -47% | 12.2% | -5.2% |
| COc1ccc(NC(=O)CC(=O)N2N=C(N3c4ccccc4Sc4ccccc43)CC2c2ccccc2)cc1 (stereo not given) | 8.65% | -4.1% | 0.8% | 14.2% | 4.8% | -3.6% |
| COc1ccc(CNC(=O)CC(C)=O)cc1 | -6.7% | -17.5% | 3.35% | 7.25% | 13% | 0.95% |
| CCCCCC1CC(=O)NC1C(=O)O (stereo not given) | -2.75% | 1.25% | -10.8% | -8.8% | -1.15% | -8.95% |
